The numbers were not newly measured in PubChem BioAssay AID977610, which cites them from elsewhere.

Screen size: about 3,600 compounds; about 3,600 (100%) were called active. No cut-off is given here; in the data, nearly all actives have Ki up to about 18000 µM. So high a share suggests a set chosen from earlier hits. The list shows a part of the results. Bridge positions count the residues as written; N and C are the ends. Square brackets hold non-standard residues; d marks the D form. Peptide text beside a SMILES is read from it. Orn(CH(NH2)2) = NC(N)NCCC[C@H](N)C(=O)O

A short description of the data set: PubChem AID 977610. Conditions: PDB protein-ligand complexes, literature Ki.

On to `C[C@@H](N)C(=O)N[C@H](C)C(=O)O` (H-[dA]-[dA]-OH), for which, under “protein: vancomycin resistance D,D-dipeptidase/D,D-pentapeptidase VanXYc D59S mutant, PDB entry 4oak”, the Ki is 59.7 µM (active).

On to `O=c1[nH]c(=O)n([C@@H]2O[C@H](CO[P+](O)(O)O[P+](O)(O)O)[C@@H](O)[C@H]2O)cc1-c1ccc(CO)s1`, for which, under “protein: Histo-blood group ABO system transferase, PDB entry 3v0p”, the Ki was 0.53 µM (active).

As to `O=c1[nH]c(=O)n([C@@H]2O[C@H](CO[P+](O)(O)O[P+](O)(O)O[C@H]3O[C@H](CO)[C@H](O)[C@H](O)[C@H]3O)[C@@H](O)[C@H]2O)cc1-c1ccccc1`, the Ki (protein: Histo-blood group ABO system transferase, PDB entry 3v0l) was 3 µM (active).

Consider `N[C@](CF)(Cc1c[nH]c2ccccc12)C(=O)O`, for which the Ki (protein: Pyridoxal-dependent decarboxylase domain protein RUMGNA-01526, PDB entry 4obv) is 178000 µM (active).

In the case of `CN(C)CCOc1cccc(-c2ccc(Cl)cc2)c1CN1CCN(c2ccc(C(=O)NS(=O)(=O)c3ccc(NCC4CCOCC4)c([N+](=O)[O-])c3)c(Oc3ccc4[nH]ccc4c3)c2)CC1`, the Ki is, setting by setting: (protein: Apoptosis regulator Bcl-2, PDB entry 4lxe) 0.0001 µM (active); (protein: Apoptosis regulator Bcl-2, PDB entry 4man) 1e-05 µM (active).

Turning to `CN1C(=O)[C@@](CCC2CCCCC2)(C[C@H]2CCC[C@@H](Nc3ccc4ccccc4n3)C2)N=C1N`, the Ki (protein: Beta-secretase 1 BACE 1, PDB entry 4r95) was 0.014 µM (active).

With `Cc1cc(Oc2cccc(O)c2)cc(-c2ccccc2)n1`, the Ki (protein: Macrophage migration inhibitory factor-like protein MIF, PDB entry 4p7m) is 0.039 µM (active).

Turning to `COc1ccc(-c2cc(Oc3cc(C)cc(OC)c3)cc(C)n2)cc1`, where the note is “protein: Macrophage migration inhibitory factor-like protein MIF, PDB entry 4p7s”, the Ki is 0.038 µM (active).

As to `COc1cc(O)c2c(c1)/C=C/C[C@H](O)[C@H](O)C(O)CCC[C@H](C)OC2=O` (stereo partly drawn), under “protein: Tak1-Tab1 fusion protein, PDB entry 4gs6”, the Ki is 0.071 µM (active).

Take `Cc1ncc(CO[P+](O)(O)O)c(CNc2co[nH]c2=O)c1O`: the Ki (protein: methionine gamma-lyase MGL, PDB entry 4oma) was 68 µM (active).

As to `CCCN1CCC(c2nc3c(C(N)=O)cccc3[nH]2)CC1`, the Ki (protein: Poly [ADP-ribose] polymerase 1, PARP-1, PDB entry 2rcw) was 0.008 µM (active).

For `O=C(O)Cc1nn(Cc2nc3cc(C(F)(F)F)ccc3s2)c(=O)c2ccccc12`, the Ki (protein: Lactoylglutathione lyase, PDB entry 4kyh) is 1.2 µM (active).

With `CC1(C)CCC(c2ccc(Cl)cc2)=C(CN2CCN(c3ccc(C(=O)NS(=O)(=O)c4ccc(N[C@H](CCN5CCOCC5)CSc5ccccc5)c(S(=O)(=O)C(F)(F)F)c4)cc3)CC2)C1`, the Ki (protein: Apoptosis regulator Bcl-2, PDB entry 4lvt) was 4.4e-05 µM (active).

For `O=C(NS(=O)(=O)c1ccc(NC2CCOCC2)c([N+](=O)[O-])c1)c1ccc(N2CCN(CC3=C(c4ccc(Cl)cc4)CCOC3)CC2)cc1`, for the setting “protein: Apoptosis regulator Bcl-2, PDB entry 4lxd”, the Ki was 0.059 µM (active).

For the molecule `NC(=O)C[C@@H]1NC(=O)[C@@H](N)CSSC[C@@H](C(=O)NCC(=O)O)NC(=O)[C@H](CCCN=C(N)N)NC(=O)CNC1=O` (H-CNGRCG-OH; disulfide 1-5), the Ki (protein: Aminopeptidase N pAPN, PDB entry 4ou3) was 38.7 µM (active).

Turning to `CC(C)C[C@H](NC(=O)[C@@H]1CSSC[C@H]2C[C@H](NC(=O)CN)C(=O)N[C@@H](CC(C)C)C(=O)NCC(=O)N[C@@H](CCCN=C(N)N)C(=O)NCC(=O)N[C@@H](CSS2)C(=O)N[C@@H](CCC(=O)O)C(=O)N[C@@H](CC(N)=O)C(=O)N[C@@H](Cc2cnc[nH]2)C(=O)N[C@@H](CCCN=C(N)N)C(=O)N1)C(N)=O`, the Ki (protein: Urokinase-type plasminogen activator, PDB entry 4os6) was 0.36 µM (active).

Consider `CC(C)C[C@H](NC(=O)[C@@H]1CSS[C@@H]2CSSC[C@H](NC(=O)CNC(=O)[C@H](CCCN=C(N)N)NC(=O)CNC(=O)[C@H](CC(C)C)NC(=O)[C@@H](NC(=O)CN)C2)C(=O)N[C@@H](CCC(=O)O)C(=O)N[C@@H](CC(N)=O)C(=O)N[C@@H](Cc2cnc[nH]2)C(=O)N[C@@H](CCCN=C(N)N)C(=O)N1)C(N)=O`, for which, for the setting “protein: Urokinase-type plasminogen activator, PDB entry 4os2”, the Ki was 0.2 µM (active).

With `CSCC[C@@H]1NC(=O)[C@H](CCCNC(N)N)NC(=O)[C@H](Cc2cnc[nH]2)NC(=O)[C@H](CC(N)=O)NC(=O)[C@H](CCC(=O)O)NC(=O)[C@H](CC(C)C)NC(=O)CNC(=O)[C@H](CCCNC(N)N)NC(=O)[C@H](Cc2c[nH]c3ccccc23)NC(=O)[C@H](CO)NC(=O)[C@@H](N)CSSC[C@@H](C(=O)O)NC1=O` (H-CSW[Orn(CH(NH2)2)]GLENH[Orn(CH(NH2)2)]MC-OH; disulfide 1-12), the inhibitory constant (Ki) (protein: Plasminogen activator, urokinase, PDB entry 2nwn) is 0.5 µM (active).

Consider `CC(C)C[C@H](NC(=O)[C@@H]1CSSC[C@H](N)C(=O)N[C@H]2CSSC[C@H](NC(=O)CNC(=O)[C@H](CCCNC(N)N)NC(=O)CNC(=O)[C@H](CC(C)C)NC2=O)C(=O)N[C@@H](CCC(=O)O)C(=O)N[C@@H](CC(N)=O)C(=O)N[C@@H](Cc2cnc[nH]2)C(=O)N[C@@H](CCCNC(N)N)C(=O)N1)C(N)=O` (H-CCLG[Orn(CH(NH2)2)]GCENH[Orn(CH(NH2)2)]CL-NH2; disulfide 1-12, 2-7), for which, under “protein: Urokinase-type plasminogen activator (C122A, N145Q mutation), PDB entry 4gly”, the Ki is 7.7 µM (active).

Consider `O=c1cc(-c2ccc(Br)cc2)oc2ccccc12`, for which the Ki (protein: Tankyrase-2, PDB entry 4kzu) was 0.313 µM (active).

For `COc1ccc(CC[C@@H](OC(=O)[C@@H]2CCCCN2C(=O)[C@H](c2cc(OC)c(OC)c(OC)c2)[C@@H]2CC=CCC2)c2cccc(OCC(=O)NCc3c(O)ccc4cc5ccc(=O)cc-5oc34)c2)cc1OC`, under “protein: Peptidyl-prolyl cis-trans isomerase FKBP4 FKBP52FK1FK2, PDB entry 4tw8”, the Ki is 2.61 µM (active).

Consider `COc1ccc(CC[C@@H](OC(=O)[C@@H]2CCCCN2C(=O)[C@H](c2cc(OC)c(OC)c(OC)c2)[C@@H]2C=CCCC2)c2cccc(OCCN3CCOCC3)c2)cc1OC`, for which the Ki (protein: Peptidyl-prolyl cis-trans isomerase FKBP5 FKBP51FK1, PDB entry 4tw7) was 0.026 µM (active).

Consider `C=CC[C@H](C(=O)N1CCCC[C@H]1C(=O)O[C@H](CCc1ccc(OC)c(OC)c1)c1cccc(OCC(=O)O)c1)c1cc(OC)c(OC)c(OC)c1`, for which, for the setting “protein: Peptidyl-prolyl cis-trans isomerase FKBP5 FKBP51FK1, PDB entry 4tw6”, the Ki was 61 µM (active).

In the case of `OC[C@H]1CNC[C@@H](O)[C@@H]1O[C@@H]1O[C@H](CO)[C@@H](O)[C@H](O)[C@@H]1O`, the Ki runs as follows: (protein: GH26 beta-mannanase CjMan26C from Cellvibrio japonicus, PDB entry 4cd4) 0.263 µM (active); (protein: GH113 beta-mannanase AaManA from Alicyclobacillus acidocaldarius, PDB entry 4cd6) 260 µM (active).

Consider `OC[C@H]1CNC[C@@H](O)[C@@H]1O`, for which the Ki (protein: Beta-glucosidase 1, PDB entry 4iic) is 14 µM (active).

Turning to `O=C(c1ccc(F)c(F)c1Nc1ccc(I)cc1F)N1CC(O)([C@@H]2CCCCN2)C1`, the Ki (protein: Dual specificity mitogen-activated protein kinase kinase 1, PDB entry 4lmn) was 5e-05 µM (active).
